About 2,000 (36%) of roughly 5,500 compounds were called active. Not shown: some 18% with an inconclusive outcome. Rule as the data show it: active = normalized growth mostly below about 0.91 (no sharp cut-off); inconclusive = no clear call, values can overlap the other calls; inactive = mostly above about 0.92. The list shows a part of the results.
Assay: chemical genetic growth profiling, strain panel (AID 1159580);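 also: tested at 20 µM; growth read once vehicle control cultures reached saturation at 30 °C; 1 = growth at the plate median or of vehicle wells; lower values mean less growth of the strain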
Conditions: S. cerevisiae deletion strains, growth OD

Measured: normalized growth

COC(=O)c1cc2c(cn1)[nH]c1ccccc12
inactive: locus YAL040C, strain CLN3, stronger effect = lower value 0.978 | locus YCL061C, strain MRC1 (second series), stronger effect = lower value 1 | locus YDR150W, strain NUM1, stronger effect = lower value 0.999 | locus YDR363W, strain ESC2, stronger effect = lower value 0.996 | locus YER002W, strain NOP16, stronger effect = lower value 0.986 | locus YMR263W, strain SAP30, stronger effect = lower value 1 | locus YMR307W, strain GAS1, stronger effect = lower value 0.998 | locus YNL153C, strain GIM3, stronger effect = lower value 0.995 | locus YNL175C, strain NOP13, stronger effect = lower value 0.988 | locus YNL197C, strain WHI3, stronger effect = lower value 0.993 | locus YNL224C, strain SQS1, stronger effect = lower value 0.981 | locus YNL322C, strain KRE1, stronger effect = lower value 1.01 | locus YOR083W, strain WHI5 (second series), stronger effect = lower value 0.96 | locus YPL241C, strain CIN2, stronger effect = lower value 1

Reference: PubChem BioAssay AID1159580 (chemical genetic matrix, 2015)
